Hit rate of the full screen: of about 85,000 compounds, about 5,100 (6%) were called active. For the sample, actives were picked, then their nearest neighbours and some compounds at random. Unmarked numbers belong to inactive results.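 Rule for the calls: active = viability at or below 40%; inactive = viability above 40%.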

The nature of this assay: H69AR cell viability reduction – human, 86K library, primary screen (AID 598).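 Note: multidrug resistant small cell line overexpressing MRP-1 efflux transporter; 100% = mean luminescence of untreated control wells.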 The conditions noted are these: H69AR lung tumor viability, ATP luminescence, 72 h; at 10 µM; active compounds read low.
Turning to `CS(=O)(=O)N(CC(=O)N1CCN(c2ccc(F)cc2)CC1)C1CCCCC1`, the viability is 92%.

Turning to `COc1cc(NS(=O)(=O)c2ccc(NC(C)=O)cc2)cc(OC)c1`, the viability is 90.3%.

As for `O=C(N/N=C/C=C/c1ccccc1)C1CC1(c1ccccc1)c1ccccc1` (centres undefined), the viability was 98.1%.

Regarding `COc1ccc(-n2c(SCC(=O)Nc3sc4c(c3C#N)CCCC4)nnc2-c2ccc(O)cc2)cc1`, the viability was 11.8% (active).

As to `N#C/C(=C\c1ccccc1)c1n[nH]c(Cn2cncn2)n1`, the viability was 96.8%.

As to `CCCCC(=O)Nc1ccc(C(=O)NCCCn2ccnc2)cc1`, the viability is 7.32% (active).

For the compound `COCCOC(=O)C1=C(C)NC(=O)CC1c1cc2c(cc1Br)OCO2` (centres undefined), the viability was 97.1%.

On to `CCN(CC)CCn1c2ccc(Cl)cc2c2nc(C)sc21`, for which the viability was 20.6% (active).

In the case of `CCc1ccc(Nc2ncc3c(n2)CC(c2ccco2)CC3=O)cc1` (centres undefined), the viability is 26.3% (active).

With `CC1CCN(C(=O)CN(c2ccc(Oc3ccccc3)cc2)S(C)(=O)=O)CC1`, the viability was 85%.

Regarding `CCOc1ccc(S(=O)(=O)Nc2ccc(S(=O)(=O)Nc3cc(OC)ccc3OC)cc2)cc1`, the viability was 74.9%.

Take `N/C(=N\OC(=O)Nc1ccc(Cl)c(Cl)c1)c1ncc(C(F)(F)F)cc1Cl`: the viability was 19.4% (active).

Regarding `CCOC(=O)c1sc(NC(=O)c2ccncc2)nc1C`, the viability was 96.2%.

In the case of `CCCNC(=O)c1ccc(Cl)c(Cl)c1`, the viability was 96%.

Turning to `CCCC1(C(=O)OCC)NC(c2ccc(N(C)C)cc2)C2C(=O)N(c3ccc4c(c3)OCCO4)C(=O)C21` (centres undefined), the viability was 80%.

As for `CCCCc1nc(NCCN)c(C#N)c2c1CSC(C)(C)C2`, the viability is 1.08% (active).

Regarding `COC(=O)Nc1c(C)n(C)n(-c2ccccc2)c1=O`, the viability is 99.9%.

Regarding `CCn1c(=O)cc(O)c2ccccc21`, the viability is 83.1%.

As to `Cc1cccc(S(=O)(=O)CC(=O)Nc2nc(-c3ccccc3)cs2)c1`, the viability is 99.7%.

For `Cc1[nH][nH]c(=O)c1C(c1ccc(-c2ccc(Cl)cc2)o1)c1c(C)[nH][nH]c1=O`, the viability was 1.92% (active).

`O=c1onc(-c2cccs2)n1Cc1ccccc1`: the viability is 95.9%.

For the compound `C/C(=N\NS(=O)(=O)c1ccc(Br)cc1)c1cccs1`, the viability is 110%.

As for `CC(=O)Nc1ccc(NC(=O)c2sc3nc4c(c(-c5ccc(C)cc5)c3c2N)CCC4)cc1`, the viability was 30.2% (active).

For `CCCOc1ccccc1C1CC(=O)Nc2cc3c(cc21)OCO3` (centres undefined), the viability is 25.9% (active).

As for `COc1ccc(C2=NO[C@@H]3C(=O)N(Cc4ccccc4)C(=O)[C@H]23)cc1OC`, the viability was 95.8%.

Consider `O=C(Cc1ccc(-n2c(=O)[nH]c3ccccc3c2=O)cc1)N1CCN(c2cccc(Cl)c2)CC1`, for which the viability is 89.4%.

For the compound `N#Cc1ccc(CSc2nnc(-c3ccccn3)n2-c2ccc(Cl)cc2)cc1`, the viability was 62%.

In the case of `CCC(C)c1ccc(O)c(/C=N/O)c1` (centres undefined), the viability was 21.6% (active).

Turning to `CCOc1ccc2[nH]c(=O)c(CN(Cc3nnnn3Cc3ccccc3)CC3CCCO3)cc2c1` (centres undefined), the viability was 34.3% (active).

On to `CCOc1cccc(NC(=O)Cn2nc(-c3ccc4c(c3)OCCO4)ccc2=O)c1`, for which the viability is 69.3%.

Take `Cc1ccc(-c2noc(CSc3nnc(-c4ccccc4)n3C)n2)cc1`: the viability was 85.9%.

Consider `COc1ccc(CN2CN(C(C)C)CSC2=S)cc1`, for which the viability is 0.67% (active).

For the compound `Cc1ccc(S(=O)(=O)Oc2ccc(/C=N/NC(=O)c3c(Cl)cnn3C)cc2)cc1`, the viability is 79.2%.

For the compound `CCOC(=O)c1ccc(N2C(=O)CC(N(C)Cc3ccccc3)C2=O)cc1` (centres undefined), the viability is 93.7%.

As for `O=C(CSc1nnc(-c2cccnc2)n1CCc1ccccc1)NCc1ccccc1`, the viability is 89.6%.

With `O=C(c1cccc2ccccc12)N1CCN(c2ccccc2F)CC1`, the viability is 56%.

As for `CCOc1ccc(N=C2NC(=O)S/C2=C\c2ccc(O)cc2)cc1`, the viability is 47.5%.

Turning to `CC1(C)CC(=O)C=C(N2CCCC2)C1`, the viability is 95.2%.

As for `CCOc1ccccc1C(=O)NCCCn1ccnc1`, the viability is 98.9%.

Take `CCNc1nc(NC(C)C)nc(OCCOC(=O)c2ccccc2)n1`: the viability is 83.5%.

For the compound `CCOCc1nnc(NC(=O)CSc2ccc(C)cc2)s1`, the viability was 94.8%.

In the case of `O=C(Nc1ccccc1N1CCN(C(=O)c2ccccc2)CC1)c1ccc2c(c1)OCO2`, the viability was 81.8%.

As to `CCn1c(=O)c(=O)n(CC)c2cc(S(=O)(=O)N3CCc4ccccc43)ccc21`, the viability is 27.2% (active).

For the compound `CC(=O)c1sc(NC(=O)c2ccc(C)cc2)nc1C`, the viability is 80%.

For `CCCCNC(=O)CSc1nccn1Cc1ccccc1`, the viability is 99.2%.

For the compound `COCCCn1c(SCC(=O)Nc2ccccc2)nnc1-c1ccncc1`, the viability is 95.9%.

Take `CCNC(=O)c1sccc1-n1cccc1`: the viability was 103%.

Consider `CCNC(=O)NC(=O)C(C)OC(=O)c1cc(S(=O)(=O)N2CCCCCC2)ccc1OC` (centres undefined), for which the viability was 84.3%.

In the case of `COc1ccc(-c2nc3ccccc3n2CCC(C)C)cc1OC`, the viability is 28.8% (active).

For `Clc1ccc(COn2c(-c3ccc(Cl)cc3Cl)nc3ncccc32)cc1`, the viability was 56.5%.

On to `Cc1cccc2cc(C#N)c(N3CCCC3)nc12`, for which the viability is 100%.

Take `CN(Cc1ccccc1)C(=O)COc1ccccc1`: the viability was 97.9%.

Consider `O=c1oc2cc(O)ccc2cc1-c1ccc(F)cc1`, for which the viability was 88.7%.

On to `CC1(C)NC(=O)N(CCCCSc2ccc(Cl)cc2)C1=O`, for which the viability is 79%.

As to `COc1ccc(S(=O)(=O)NCc2ccc(C(=O)N(C)Cc3ccco3)cc2)cc1`, the viability is 76.5%.

With `OCCCN1c2ccccc2Nc2nnc(-c3ccccc3)cc21`, the viability was 39.4% (active).

On to `O=C(NCCOc1ccccc1)c1ccccc1`, for which the viability was 91.4%.

Consider `CC(C)OC(=O)CN1C(=O)C(=O)c2ccccc21`, for which the viability is 13.1% (active).

Regarding `Cc1ccc(C)c(NC2=NCC(=O)N2c2ccc3c(c2)OCCO3)c1`, the viability is 100%.

Consider `O=C(O)CSc1nccn1-c1cccc(Cl)c1`, for which the viability was 88.9%.

`CCOC(=O)c1c(N=CN(C)C)c(C#N)c2n1CCCC2`: the viability was 90.8%.

`COc1ccc(-c2ccc(-c3noc(-c4ccncc4)n3)c(OC)n2)cc1`: the viability is 93.4%.

Regarding `CCN1CCN(C(=O)C2(NC(=O)Nc3cccc(F)c3)CCCCC2)CC1`, the viability is 90.9%.

For `COc1ccc(NC(=O)CSc2nc(NS(=O)(=O)c3ccc(C)cc3)cc(=O)[nH]2)cc1`, the viability is 109%.

As for `COc1ccc(Br)cc1/C=N/n1c(C)nnc1C`, the viability is 28.1% (active).

For the compound `CC(C)Oc1ccc(Oc2ccc(C(F)(F)F)cn2)cc1`, the viability was 98.7%.

Regarding `CCOC(=O)c1sc(=S)n2c1[nH]c(=O)c1ccc(C(=O)OC)cc12`, the viability was 36.7% (active).

Consider `CC(C)c1nc(N2CCOCC2)c(C#N)c2c1COC(C)(C)C2`, for which the viability is 79.6%.

`O=C(OCc1ccccc1F)c1ccc2c(c1)OCCO2`: the viability was 91.2%.

Regarding `Cn1c(=N)n(CC(O)c2ccccc2)c2ccccc21` (centres undefined), the viability was 80.7%.

In the case of `CCOc1ccc(C(=O)NC2CCN(C(=O)Nc3ccccc3OC)CC2)cc1`, the viability was 79%.

In the case of `C=C(C)CNC(=S)/N=c1\scc(C)n1CC`, the viability is 91.2%.

Consider `COc1ccccc1NC(=O)CC(NCCN(C)C)C(=O)O` (centres undefined), for which the viability was 99.1%.

With `CCOc1ccccc1NC(=O)Nc1cc(OC)ccc1OC`, the viability was 93.8%.

Turning to `COc1ccc(NC(=O)c2ccc(OC)cc2)cc1`, the viability was 105%.

As for `Cn1c(=O)c2c(nc(N3CCCCCC3)n2CC(=O)c2ccc(Br)cc2)n(C)c1=O`, the viability was 46.8%.

`COc1ccccc1-n1c(CNC(=O)c2ccccc2)nnc1SCC(=O)Nc1nnc(C)s1`: the viability is 108%.

As for `CC(=O)N1CCN(CCN=CC2=C(O)CC(C)(C)CC2=O)CC1`, the viability was 101%.

Take `O=c1c2ccccc2nc2n1C1(CCCCC1)Cc1ccccc1-2`: the viability is 83.7%.

Consider `COc1cccc(NC(=O)CN(C)S(=O)(=O)c2ccc(C)cc2)c1`, for which the viability was 89.9%.

For the compound `COn1c(=O)c(=O)n(OC)c2ccccc21`, the viability was 97.1%.

Take `COc1ccccc1N1CCN(C(=O)CN(Cc2ccc(Cl)cc2)S(C)(=O)=O)CC1`: the viability was 86.8%.

As to `Cc1ccc(C)c(N(CC(=O)NCc2ccco2)C(=O)CCC(=O)Nc2ccccn2)c1`, the viability is 98.1%.

Consider `Cc1cc(C(=O)OC(C)C(=O)Nc2cccc(S(=O)(=O)N3CCOCC3)c2)c(C)o1` (centres undefined), for which the viability is 102%.

Regarding `COc1ccccc1N=C(C)C1=C(O)COC1=O`, the viability was 92.4%.

Turning to `Cc1ccc(-n2cc3ccc([N+](=O)[O-])cc3n2)cc1`, the viability was 76.8%.

As for `Cn1cc(S(=O)(=O)N2CCN(c3ccc(F)cc3)CC2)c(=O)n(C)c1=O`, the viability was 91.4%.

For `COc1ccc(NC(=O)c2cccc(NC(=O)c3ccco3)c2)c(OC)c1`, the viability is 88.5%.

On to `COC(=O)C1=C(C)N=C2SC(C)C(=O)N2C1/C=C/c1ccccc1` (centres undefined), for which the viability was 85.8%.

Take `CCOC(=O)C1=C(CSc2nccn2C)NC(=O)NC1c1ccc(OC)cc1` (centres undefined): the viability was 82.8%.

Consider `N=c1c2c3c(sc2ncn1CCCN1CCOCC1)CCCCC3`, for which the viability was 71%.

Turning to `COc1nc(NC2CCCCC2)nc(N2CCCCCC2)n1`, the viability was 61.9%.

With `CC1=C(C(=O)Nc2ccccc2)C(c2ccco2)C(C#N)=C(SCC(N)=O)N1` (centres undefined), the viability is 91%.

Consider `COc1ccccc1NC1=NC(c2ccc(Cl)cc2)N=C(N)N1` (centres undefined), for which the viability is 19.5% (active).

Consider `O=C(CCc1ccccc1)NCc1cccnc1`, for which the viability is 97.5%.

Turning to `COc1ccc(C)cc1S(=O)(=O)Nc1cccc(Cl)c1Cl`, the viability is 97.3%.

As for `CCCCCN1CC(O)=C(c2nc(-c3ccc(Cl)cc3)cs2)C1=N`, the viability was 99%.

`COCCn1c(=S)[nH]c2cc(C(=O)NCCc3ccc(OC)c(OC)c3)ccc2c1=O`: the viability was 78.1%.

Regarding `CCOc1ccccc1Nc1nnc(SCC(=O)Nc2cc(C)on2)s1`, the viability was 71.1%.

The values above are taken from PubChem BioAssay AID598 (SRMLSC, 2007).
